Source: PubChem
Shown are actives, neighbours in structure and some others; about 1.6% of the full set was active somewhere.
KCNQ2 pot: enhances the rat KCNQ2 potassium channel. O88943. CHO-K1 KCNQ2, FluxOR thallium flux fluorescence; hits give high values. B-score at 10 µM. 0.54% of 310,000 active;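 active = fluorescence ratio B-score at least 3 SD of library B-scores, with initial fluorescence B-score within 3 of them, cut at about 5.3 in these data; same plate scores as AID 2156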;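 also: B-score of peak minus minimum over baseline fluorescence ratio after K+ and Tl+ stimulus; positive B-score means potentiation of KCNQ2 with more thallium influx and brighter signal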
Target sequence (O88943 whole entry, looked up): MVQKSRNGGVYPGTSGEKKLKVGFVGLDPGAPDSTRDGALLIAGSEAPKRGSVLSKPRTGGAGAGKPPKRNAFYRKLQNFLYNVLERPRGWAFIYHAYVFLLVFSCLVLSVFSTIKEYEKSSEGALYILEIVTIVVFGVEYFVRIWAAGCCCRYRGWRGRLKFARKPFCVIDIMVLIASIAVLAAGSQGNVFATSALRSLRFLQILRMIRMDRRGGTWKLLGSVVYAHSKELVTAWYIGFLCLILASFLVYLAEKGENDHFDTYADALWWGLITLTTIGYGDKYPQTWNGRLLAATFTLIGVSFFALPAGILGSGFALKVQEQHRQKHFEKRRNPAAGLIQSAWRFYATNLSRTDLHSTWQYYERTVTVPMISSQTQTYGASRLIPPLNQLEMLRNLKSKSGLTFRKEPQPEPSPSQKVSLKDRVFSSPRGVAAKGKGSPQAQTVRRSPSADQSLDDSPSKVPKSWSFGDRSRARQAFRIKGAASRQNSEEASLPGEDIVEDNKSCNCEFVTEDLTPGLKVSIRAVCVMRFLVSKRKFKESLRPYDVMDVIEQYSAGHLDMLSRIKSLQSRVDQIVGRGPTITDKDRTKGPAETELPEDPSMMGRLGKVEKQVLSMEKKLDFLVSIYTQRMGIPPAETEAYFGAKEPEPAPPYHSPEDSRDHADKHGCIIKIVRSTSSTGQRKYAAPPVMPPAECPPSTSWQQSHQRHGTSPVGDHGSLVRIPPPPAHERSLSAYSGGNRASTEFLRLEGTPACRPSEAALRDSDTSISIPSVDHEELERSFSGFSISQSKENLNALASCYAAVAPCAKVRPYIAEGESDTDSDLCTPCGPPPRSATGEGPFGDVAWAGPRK
KCNQ2 inh: inhibitors of rat KCNQ2 potassium channel | O88943 | CHO-K1 KCNQ2, FluxOR thallium flux, 20 min; hits give low values | B-score at 10 µM | 1.1% of 310,000 active | AID 2156;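 active = fluorescence ratio B-score at most minus 3 library SDs, with starting brightness B-score within 2 library SDs, cut at about -5.5 in these data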
Kir21 conf inh: confirmation of mouse Kir2.1 potassium channel inhibitors. 41% of 2,300 active. Tl flux remaining, % of negative control (hits give low values), % at 10 µM. shares compounds with KCNQ2 pot. Kir2.1-expressing cells, FluxOR thallium flux fluorescence; hits give low values;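 active = Primary-screen hit whose thallium flux fell at least 3 control SD below untreated wells in both duplicates, with normal baseline fluorescence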;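 also: 0% = blank wells without stimulus and 100% = stimulated no-compound controls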
HEK293 ctr: parental HEK293 activity in Kir2.1 inhibitor counter-screen; shares compounds with KCNQ2 pot; FluxOR signal as % of negative control (100 = no effect), % at 10 µM; parental HEK293 cells, FluxOR thallium flux fluorescence; 0% = unstimulated blank wells; 19% of 2,300 active;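 active = dye signal at least 3 control SD above or below untreated wells in both duplicates, raw fluorescence within 3, either direction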;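 also: percent is based on the flux ratio of peak minus minimum fluorescence over baseline F0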
CHO-K1 ctr: parental CHO-K1 activity in KCNQ2 potentiator counter-screen; activity increase over 3SD of controls, % at 10 µM; shares compounds with KCNQ2 pot; 43% of 1,200 active; parental CHO-K1 cells, FluxOR thallium flux fluorescence; zero = vehicle mean+3SD, 100% = vehicle-minus-blank window;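 active = signal rise of at least 3 SD above the untreated control mean, in both duplicate wells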;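 also: counter screen of KCNQ2 potentiator hits so any rise reflects channel-independent effects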
KCNQ1 sel pot: human KCNQ1 counter-target activity of KCNQ2 potentiators; shares compounds with KCNQ2 pot; CHO KCNQ1 stable, FluxOR thallium flux fluorescence; beyond 3SD, as % of vehicle-control signal; activation over 3SD threshold, % at 10 µM; 28% of 1,200 active; AID 2283;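 active = fluorescence ratio rise of at least 3 SD of vehicle wells above their mean, in both replicate wells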;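 also: 0% = vehicle mean plus 3 SD and 100% = vehicle minus unstimulated blank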
KCNQ2 pot confirm: rat KCNQ2 channel potentiator confirmation; shares compounds with KCNQ2 pot; CHO-KCNQ2 cells, FluxOR thallium flux fluorescence; potentiation, less the hit threshold, % at 10 µM; 68% of 1,200 active; AID 2287;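 active = fluorescence ratio rising 3 SD or more over the vehicle control mean in both replicates, plus primary screen hit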;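 also: peak minus minimum thallium fluorescence divided by baseline after K/Tl stimulus; 0% = vehicle mean plus 3 SD and 100% = vehicle minus unstimulated blank difference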
Kir2-1 sel: mouse Kir2.1 off-target activity of KCNQ2 potentiators; shares compounds with KCNQ2 pot; AID 2345; 2% of 1,200 active; HEK293 Kir2.1, FluxOR thallium flux fluorescence; activity over 3SD threshold, % at 10 µM;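 active = fluorescence ratio rise of at least 3 SD above the vehicle-control mean, seen in both replicates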;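 also: 0% = vehicle mean plus 3 SD and 100% = vehicle minus no-stimulus blank window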
KCNQ2 W236L MoA: KCNQ2 potentiators acting on retigabine-insensitive rat KCNQ2 W236L mutant. 10% of 940 active. shares compounds with KCNQ2 pot. CHO KCNQ2-W236L, automated patch clamp current. AID 2558. current increase over 3SD of negative controls (%), hits give high values, % at 25 µM;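 active = current increase at least 3 SD of the untreated controls above them in both duplicate recordings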
* = called active by the depositor.

What do the screens show for `COc1ccc(Nc2cc(C)nc(NCc3ccccc3)n2)cc1`?
KCNQ2 inh: inactive; Kir21 conf inh: 64%*; HEK293 ctr: inactive

Results for CNCC[C@H](Oc1cccc2ccccc12)c1cccs1 ?
KCNQ2 inh: inactive; Kir21 conf inh: inactive; HEK293 ctr: inactive

What do the screens show for `Cc1nn(C(C)(C)C)c(OC(=O)c2ccc(Br)o2)c1Sc1ccccc1`?
KCNQ2 inh: inactive

Results for CCC(C)(C)C1CCc2c(sc(NC(=O)c3ccccc3C(=O)O)c2C#N)C1 (stereo not drawn) ?
KCNQ2 pot: 8.3*; KCNQ2 inh: inactive; Kir21 conf inh: inactive; HEK293 ctr: 151%*; CHO-K1 ctr: 0; KCNQ1 sel pot: -21; KCNQ2 pot confirm: 16*; Kir2-1 sel: -19; KCNQ2 W236L MoA: inactive

What do the screens show for `CC1CN(C(=O)CCC(=O)NCc2ccc(F)cc2)c2ccccc2S1` (stereo not drawn)?
KCNQ2 inh: inactive

Results for O=C(Nc1nc(-c2ccccc2)nc2ccccc12)c1ccc(F)cc1 ?
KCNQ2 inh: inactive

What do the screens show for `COC(=O)c1ccc(N2CCOCC2)c(NC(=O)c2ccco2)c1`?
KCNQ2 inh: inactive

How did CC(C)(C)c1ccccc1OCCOCCNCc1ccccc1 do in these assays?
KCNQ2 inh: inactive

Results for O=C(O)CCCC(=O)Nc1ccccc1Oc1ccccc1 ?
KCNQ2 inh: inactive

Results for CC1(C)Cc2c(c(N3CCOCC3)nc3snc(NC(=O)c4ccccc4)c23)CO1 ?
KCNQ2 pot: 8.6*; KCNQ2 inh: inactive; Kir21 conf inh: inactive; HEK293 ctr: inactive; CHO-K1 ctr: -13; KCNQ1 sel pot: -15; KCNQ2 pot confirm: 28*; Kir2-1 sel: -18; KCNQ2 W236L MoA: inactive

How did O=C1NCCCc2c1oc1ccc(O)cc21 do in these assays?
KCNQ2 pot: 0.28; KCNQ2 inh: inactive

What do the screens show for `c1ccc(OCCOCCN2CCc3ccccc3C2)cc1`?
KCNQ2 pot: 0.27; KCNQ2 inh: inactive

Results for Cc1cc(C)n2nc(N)c(N=Nc3ccc(Cl)cc3)c2n1 ?
KCNQ2 pot: 1.2; KCNQ2 inh: inactive

What do the screens show for `O=C(CNC(=O)N1CC(=O)Nc2ccccc21)Nc1ccc(F)c(Cl)c1`?
KCNQ2 pot: 0.22; KCNQ2 inh: inactive

Results for COC(=O)c1c(NC(=O)c2ccc(C)c(S(=O)(=O)Nc3ccccc3C)c2)sc2c1CCCC2 ?
KCNQ2 inh: inactive

Results for Cc1c(C)n(Cc2ccccc2)c2ccc(C(=O)OCCCN(C)C)cc12 ?
KCNQ2 inh: inactive; Kir21 conf inh: 24%*; HEK293 ctr: inactive

Results for O=C(CCC1CCCC1)NNC(=O)c1cccc(Cl)c1 ?
KCNQ2 pot: 6.1*; KCNQ2 inh: inactive; Kir21 conf inh: inactive; HEK293 ctr: inactive; CHO-K1 ctr: 106*; KCNQ1 sel pot: -18; KCNQ2 pot confirm: 15*; Kir2-1 sel: -11; KCNQ2 W236L MoA: inactive

How did On1c(-c2ccccc2)nc2ccc(Cl)cc21 do in these assays?
KCNQ2 inh: inactive

How did CCOc1ccc(N=Nc2ccc(O)c3ncccc23)cc1 do in these assays?
KCNQ2 pot: 23*; KCNQ2 inh: inactive; Kir21 conf inh: inactive; HEK293 ctr: inactive; CHO-K1 ctr: 13*; KCNQ1 sel pot: 12*; KCNQ2 pot confirm: -20; Kir2-1 sel: -21

Results for Nc1nc2c(s1)CCCCCCCCCC2 ?
KCNQ2 pot: 6*; KCNQ2 inh: inactive; Kir21 conf inh: 64%*; HEK293 ctr: 70%*; CHO-K1 ctr: -40; KCNQ1 sel pot: 89*; KCNQ2 pot confirm: -9; Kir2-1 sel: -73; KCNQ2 W236L MoA: inactive

Results for OCCNCc1cccc(OCc2ccc(Cl)cc2)c1 ?
KCNQ2 pot: 0.57; KCNQ2 inh: inactive; Kir21 conf inh: inactive; HEK293 ctr: inactive

How did COC(=O)C1=C(CCc2ccccc2)NC(=O)NC1c1ccc([N+](=O)[O-])cc1 (stereo not drawn) do in these assays?
KCNQ2 pot: 0.17; KCNQ2 inh: inactive

What do the screens show for `Cc1ccc(C(c2nnnn2CCc2ccccc2)N2CCSCC2)cc1` (stereo not drawn)?
KCNQ2 pot: 0.78; KCNQ2 inh: inactive

How did Cc1cc(Cl)cc(C)c1OCCOCCNCc1ccccc1 do in these assays?
KCNQ2 inh: inactive; Kir21 conf inh: 14%*; HEK293 ctr: inactive

Results for CCc1ccc(S(=O)(=O)NC(=S)NC2CCCCC2)cc1 ?
KCNQ2 pot: 8.9*; KCNQ2 inh: inactive; Kir21 conf inh: inactive; HEK293 ctr: 302%*; CHO-K1 ctr: -18; KCNQ1 sel pot: -18; KCNQ2 pot confirm: 52*; Kir2-1 sel: -28; KCNQ2 W236L MoA: inactive

What do the screens show for `O=C(CCCCl)NC(=S)Nc1cc(C(F)(F)F)ccc1N1CCOCC1`?
KCNQ2 pot: 0.03; KCNQ2 inh: inactive

What do the screens show for `CCn1c(SCC(O)c2ccccc2)nnc1-c1ccccc1` (stereo not drawn)?
KCNQ2 pot: 0.68; KCNQ2 inh: inactive

Results for CCN(Cc1ccccc1)C(=S)NC(=O)c1ccccc1Br ?
KCNQ2 pot: 8.6*; KCNQ2 inh: inactive; Kir21 conf inh: inactive; HEK293 ctr: 418%*; CHO-K1 ctr: -16; KCNQ1 sel pot: 52*; KCNQ2 pot confirm: 46*; Kir2-1 sel: -23; KCNQ2 W236L MoA: inactive

What do the screens show for `CCCOc1cccc(-c2cc(C(=O)N/N=C/c3ccccn3)c3ccccc3n2)c1`?
KCNQ2 pot: 5.5*; KCNQ2 inh: inactive; Kir21 conf inh: inactive; HEK293 ctr: inactive; CHO-K1 ctr: -13; KCNQ1 sel pot: -36; KCNQ2 pot confirm: -26; Kir2-1 sel: -41

How did O=C(COc1ccccc1F)N1CCCc2ccccc21 do in these assays?
KCNQ2 pot: 0.68; KCNQ2 inh: inactive

Results for Cc1[nH]n(-c2ccccc2)c(=O)c1/C=N/NC(=O)c1ccc(O)cc1O ?
KCNQ2 inh: inactive

What do the screens show for `COc1ccc(-c2cc(C(=O)Nc3ccc(Cl)cc3Cl)c3ccccc3n2)cc1OC`?
KCNQ2 inh: inactive
